# Source: PubChem
# BAZ2B inh: qHTS Assay for Inhibitors of BAZ2B; Bromodomain adjacent to zinc finger domain protein 2B (Homo sapiens), Q9UIF8; Potency, µM (highest dose often 114 µM), without a hit: at the top dose activity change, negative = inhibition, actives largely listed as inhibitors; AID 504333, 2011; 4.4% of 360,000 active; AlphaScreen BAZ2B-H3K14Ac peptide displacement; also: % is scaled to controls: 0 for no effect and ±100 for the full control effect; nearly all actives have a fitted effect of over 60% in size
#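 Protein-peptide AlphaScreen: BAZ2B 50 nM, b-H3K14Ac 50 nM, 1x PBS pH 7.4 + 0.01% Tween-20. Preincubation 30 min RT; cpd 30 min RT (top 110 uM); beads 20 min RT, light-protected.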
# G9a block: qHTS Assay for Inhibitors of Histone Lysine Methyltransferase G9a; Histone-lysine N-methyltransferase EHMT2 (Homo sapiens), Q96KQ7; G9a H3K9 monomethylation, AlphaScreen, 2 h; Potency, µM (top dose mostly 102 µM), without a hit: at the top dose activity, negative = inhibition, actives largely listed as inhibitors; 8.8% of 350,000 active; also: % is scaled to controls: 0 for no effect and ±100 for the full control effect; nearly all actives have a fitted effect of over 75% in size
#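 Quantitative HTS format: methyltransferase activity on a biotin-tagged H3K9 peptide is measured by AlphaScreen, using a rabbit anti-monomethyl-H3K9 antibody with streptavidin donor and anti-IgG acceptor beads. Final levels are 20 nM enzyme, 500 nM peptide, 20 uM SAM; 2 h RT.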
# JMJD2A Tudor inh: qHTS Assay for Inhibitors of JMJD2A-Tudor Domain; AlphaScreen JMJD2A-Tudor / H3K4me3 peptide binding; Potency, µM (highest dose often 114 µM), for inactives: at the top dose activity change, negative = inhibition, usual class: inhibitors; 4.4% of 390,000 active; AID 504339, 2011; also: % is scaled to controls: 0 for no effect and ±100 for the full control effect; nearly all actives have a fitted effect of over 50% in size
# HP1b chromo inh: HTS for Inhibitors of HP1-beta Chromodomain Interactions with Methylated Histone Tails. Chromobox protein homolog 1 (Homo sapiens), P83916. AlphaScreen HP1-beta / biotin-H3K9me3 peptide binding. Potency, µM (highest dose often 114 µM), for inactives: at the highest dose activity change, negative = inhibition, actives largely listed as inhibitors. 0.56% of 390,000 active. AID 540317, 2011; also: nearly all actives have a fitted effect of over 70% in size
#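 Compound inhibition of the preformed complex between 50 nM HP1-beta and 50 nM biotinylated H3K9me3 peptide was read by AlphaScreen. Buffer was PBS pH 7.4 with 0.01% Tween-20. Incubations ran 30 min at room temperature, with 10 ug/mL donor/acceptor beads.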
# L3MBTL1 block: qHTS Assay for the Inhibitors of L3MBTL1; Lethal(3)malignant brain tumor-like protein 1 (Homo sapiens), Q9Y468; AID 485360, 2010; Potency, µM (top dose mostly 57.1 µM), for the others: at the top dose activity, negative = inhibition, actives largely listed as inhibitors; 0.66% of 230,000 active; AlphaScreen L3MBTL1–H3K9me1 peptide binding; also: % is scaled to controls: 0 for no effect and ±100 for the full control effect; nearly all actives have a fitted effect of over 60% in size
#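 Read-out is AlphaScreen signal from streptavidin donor and nickel chelate acceptor beads (10 ug/mL final each) bridging L3MBTL1 (50 nM) and biotinylated K9-monomethylated H3(1-15) peptide (75 nM), after 30 min compound exposure at room temperature.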
# The depositor's hits bear a star; ? = inconclusive; . = no result given; ! = not active in a repeat; [ ] = another dose, or the depositor's remark. Compounds with a hit are over-represented: about 11% of the library has one in this group of screens. Calls follow the shape of the dose curve; as a rule, active = well fitted inhibition curve with a large enough effect; inconclusive = small, poorly fitted or top-dose-only effect; inactive = no such curve, though single readings can be large or run the other way. Potency is read from the fitted curve at half-maximal effect.
SMILES,BAZ2B inh,G9a block,JMJD2A Tudor inh,HP1b chromo inh,L3MBTL1 block
CCOC(=O)CN1NC2(CCCCCC2)NC1=S,-11%,.,50µM*,60%,-4%
Cc1cccn2cc(-c3cc4ccccc4oc3=O)nc12,-9%,.,89µM*,-13%,60%
O=C(c1ccco1)N(Cc1cccc(F)c1)C1CCS(=O)(=O)C1 (configuration not stated),56µM*,-9%,-13%,23%,.
COc1ccccc1C1=Nn2c(nnc2-c2cccc(OC)c2OC)SC1,.,.,-16%,.,.
Cc1cc(=O)oc2cc(OCC(=O)NCCc3nc4ccccc4[nH]3)ccc12,3%,50µM*,-13%,15%,.
COc1cc(NC(=O)c2cc3ccccc3cc2O)c(OC)cc1Cl,-26%,21%[12.7 µM],3%,56%,.
Cc1ccc(CN2CCNC(=O)C2CC(=O)N(C)C2CCCCC2)o1 (configuration not stated),-11%,-9%[12.7 µM],-32%,5%,1%
CC(C)OC(=O)c1ccc(Cn2nnc3sc4c(c3c2=O)CCCC4)cc1,17%,28%[59 µM],21%,46%,.
CCOc1ccccc1C(=O)Nc1cc2c(cc1N1CCCC1)n(CC)c(=O)n2CC,18µM*,45µM*,50µM*,-24%[57 µM],.
COc1ccc(OCC(O)CN2CCN(c3ccc(OC)cc3)CC2)cc1 (configuration not stated),-17%,32µM*,?,3%,.
O=C(NCc1ccc2c(c1)OCO2)C1CCCN1C(=O)Nc1ccc(Cl)cc1 (configuration not stated),11%,24%,1%,-14%,.
Cc1ccccc1-c1nnc(SCC(=O)N2CCCc3ccccc32)o1,23%,4%[59 µM],29%,62%,.
CCOC(=O)N1CCN(CC(O)COc2ccc(OC)cc2C(C)(C)C)CC1 (configuration not stated),?,-2%[59 µM],-23%,24%,-3%
CCCC(c1nnnn1Cc1cccs1)N1CCN(c2ccc(OC)cc2)CC1 (configuration not stated),45µM*,18µM*,?,?,-20%
COc1ccc(OC)c(S(=O)(=O)N(C(C)=O)c2ccc3oc(=O)sc3c2)c1,-20%,35µM*,1%,62%,.
Cc1ccc(C(=O)NCCn2cc(SCC(=O)Nc3cc(C)on3)c3ccccc32)cc1,5%,-11%,-15%,37%,.
Cn1ccnc1SC(=O)N1c2ccccc2Sc2ccccc21,?,?,20µM*,3%,.
Cc1ccc(NC(=O)C2CC(=O)n3ncnc3N2)cc1C (configuration not stated),-27%,56µM*,2%,38%,-5%
O=C(CNCc1cccc2ccccc12)Nc1ccccc1[N+](=O)[O-],?,50µM*,?,?,?
O=C(OCc1ccc(F)cc1)c1ccc2c(c1)-c1ccccc1C2=O,-29%,9%,-25%,-9%,-6%
O=C(CCSc1nnc2scc(-c3ccccc3)n12)NCc1ccc2c(c1)OCO2,0%,5%[59 µM],-18%,14%,-7%
Cc1c(C#N)c(O)[nH]c(=O)c1N=Nc1ccc(Br)cc1C(=O)O,?,45µM*,?,-5%[57 µM],.
Cc1c(C(=O)C(=O)N2CCN(Cc3ccc4c(c3)OCO4)CC2)c2ccccc2n1C,-15%,-14%[59 µM],12%,32%,.
CC(C)(O)C(=O)NNC(=S)Nc1ccc(F)c(Cl)c1,-1%,45µM*,-15%,6%,0%
COc1ccc(Br)cc1CNC(=O)CSc1cc(=O)n(C)c2ccccc12,.,8%[59 µM],-23%,22%,.
SMILES,BAZ2B inh,G9a block,JMJD2A Tudor inh,HP1b chromo inh,L3MBTL1 block
CC1(C)C(=O)N(CC(=O)Nc2cccc(F)c2)c2ccc(S(=O)(=O)N3CCCCC3)cc21,-1%,10%[59 µM],-19%,10%[57 µM],.
COc1cc(C2C3=C(Nc4ncnn42)c2ccccc2CC3)cc(OC)c1OC (configuration not stated),-4%,32µM*,-24%,-10%,-2%
CCOCCCNS(=O)(=O)c1ccc(NC(=O)c2ccc([N+](=O)[O-])cc2Cl)cc1,-2%,18%[59 µM],-17%,14%,4%
C/C(=N\Nc1nc2ccccc2[nH]1)c1ccccn1,20µM*,6%,.,.,.
O=C1NCCCc2c1oc1ccc(O)cc21,13%,25%[2.33 µM],-9%,5%,44%
CN(C)NC(=S)NC1CCS(=O)(=O)C1 (configuration not stated),-16%,50µM*,32µM*,10%,-2%
CC(C)(C)c1ccc(OCC(=O)N(Cc2cccs2)C2CCS(=O)(=O)C2)cc1 (configuration not stated),5%,.,-28%,12%,-6%
N[C@H](Cc1ccc(O)cc1)C(=O)O,.,30%[59 µM],.,.,.
CCCC(=O)OCCNc1cc(SCc2ccco2)c2nonc2c1[N+](=O)[O-],25µM*,20µM*,?,?,?
COc1ccc(OC)c(CCNC(=O)c2cc3c(s2)-c2c(C)cccc2OC3)c1,9%,20%[59 µM],19%,68%,.
CCc1ccc(OCC(=O)Nc2ccc(Cl)c(-c3nc4ncccc4o3)c2)cc1,2%,-3%[59 µM],-14%,39%,.
Cc1ccc2c(c1)c1c(c(=O)n(-c3cccc(Cl)c3)c(=O)n1CC(=O)c1ccc(Cl)cc1)n2C,38%,22%[59 µM],1%,61%,.
Cc1ccc(-c2cc(-c3ccc(F)cc3)nc(N)c2C#N)o1,-3%,2.5µM*,-4%,45%,.
COc1ccccc1/C=C/CN1CCSCC1,56µM*,32µM*,6.3µM*,?,-6%
CCCCNC(=S)N(CCO)Cc1cc2cc3c(cc2[nH]c1=O)OCCO3,-4%,-19%,-5%,12%,-5%
Cc1ccc(C(=O)N(CCCN(C)C)c2nc3ccc(Cl)cc3s2)cc1C,.,71µM*,?,-11%,.
O=C(Nc1nc(Nc2cc(F)cc(F)c2)nc(NC2CCCC2)n1)OCc1ccccc1,.,.,-18%,.,.
Cc1nnc(C)n1/N=C/c1cccs1,7%,-37%[0.0925 µM],-18%,27%,6%
COc1ccc2sc(N(Cc3cccnc3)C(=O)c3cccs3)nc2c1,3%,-5%[59 µM],-3%,34%,.
CCC1CSC(Nc2ccc(C(=O)/C=C/c3cccc(C)c3)cc2)=N1 (configuration not stated),?,2.8µM*,-30%,28%,-4%
Cn1c(C(=O)N2CCC(C(=O)NCCc3ccc(S(N)(=O)=O)cc3)CC2)cc2sccc21,-19%,11%[59 µM],3%,38%,.
CCOC(=O)c1ccc(-n2c(CCC(=O)O)ccc2-c2ccc(Br)cc2)cc1,50µM*,16µM*,?,?,.
